In PubChem BioAssay:

Test: basal MM1S mitochondrial membrane potential changes, profiling panel, cell-based, JC-1 fluorescence, 24 h, 100 nL compound (AID 1170); further: test concentration not given here
Settings: higher = more signal

Row | SMILES | z-score
1 | COc1cc(Cc2cc3c(c(-c4ccccc4)n2)[Si](C(C)C)(C(C)C)OC3)cc(OC)c1OC | 0.382
2 | COCCOC(=O)N1C(=O)[C@@]2(c3cc(C#CCC(C(=O)OC)C(=O)OC)ccc31)[C@H](C(N)=O)[C@H]1C(=O)O[C@H](c3ccccc3)[C@H](c3ccccc3)N1[C@@H]2c1ccccc1OCCO | -1.62
3 | C[C@@]1([C@@H](NS(=O)(=O)c2cccc3cccnc23)c2ccc(-c3ccccc3)cc2)C[C@H]1C1CCCCC1 | -1.72
4 | C=C(C(=O)CC[C@@H](OC(=O)c1ccccc1-c1ccccc1C(=O)O)c1ccc(CO)o1)C(C)C | -0.0298
5 | CCOC(=O)C1=CCC(c2cccn2C(=O)OC(C)(C)C)N(S(=O)(=O)c2ccc(C)cc2)C1 (stereo not given) | -2.93
6 | O=C1N(Cc2ccccc2)c2ccccc2C[C@@]12N=C(c1ccc(OCCCO)cc1)O[C@H]2c1ccccc1 | 0.811
7 | Cc1ccc(S[C@]2(C(=O)NC3CC3)CC(=O)N(C3Cc4ccccc4C3)[C@@H]2c2ccc(CO)cc2I)cc1 | -0.499
8 | CCc1cccc(NC(=O)O[C@H]2[C@H](OC(=O)Nc3ccccc3-c3ccccc3)[C@H](OC(=O)Nc3ccccc3-c3ccccc3)[C@@H](OC)O[C@@H]2CO)c1 | -1
9 | CC(C)C[C@H]1NC(=O)CNC(=O)[C@@]23C(=O)N[C@@H](Cc4ccccc4)C2[C@H](C)[C@@]2(C)O[C@H]2C3/C=C/C/C=C\CNC1=O (stereo not given in full) | -0.112
10 | C=C(/C=C\CNS(=O)(=O)c1ccc(C)cc1)[C@H](O)[C@H]1CCCN1S(=O)(=O)c1ccccc1[N+](=O)[O-] | -0.671
